The first assay has as its target T1, ERG (Homo sapiens, UniProt P11308 1-479).
T1 sequence: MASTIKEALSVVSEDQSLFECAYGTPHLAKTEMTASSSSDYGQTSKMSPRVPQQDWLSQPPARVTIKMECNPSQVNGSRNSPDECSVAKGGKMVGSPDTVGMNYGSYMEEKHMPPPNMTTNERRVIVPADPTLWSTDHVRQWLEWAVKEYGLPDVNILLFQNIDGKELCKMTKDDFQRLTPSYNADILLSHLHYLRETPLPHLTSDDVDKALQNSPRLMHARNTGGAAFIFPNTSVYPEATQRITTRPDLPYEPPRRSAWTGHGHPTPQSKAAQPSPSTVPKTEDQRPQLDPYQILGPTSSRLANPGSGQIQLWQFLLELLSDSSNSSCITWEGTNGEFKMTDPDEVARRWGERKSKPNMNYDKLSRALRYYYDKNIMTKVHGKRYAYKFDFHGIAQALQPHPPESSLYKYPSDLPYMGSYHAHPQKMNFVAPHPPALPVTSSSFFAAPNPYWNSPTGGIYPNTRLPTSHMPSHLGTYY
In words: DAPPL (digital affinity profiling via proximity ligation, sequencing); 10 mM Tris-HCl pH 7.5, 50 mM NaCl, 1 mM DTT, 4% glycerol, room temperature, 30 min; GST-TFs on glutathione beads, 16-mer random dsDNA library, 0.1% formaldehyde crosslink after washing; high values mean tight binding. To be noted: protein: recombinant; tags: N-terminal GST; dsDNA, one strand shown. Summed up:
(§1)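 Human transcription factors carrying a GST fusion were produced in yeast, bound to glutathione beads, tagged with DNA barcodes and pooled together with a tag-only sample. Each pool was held with 200 nmole of a random double-stranded 16-mer DNA library in Tris/NaCl/DTT/glycerol buffer for 30 min at room temperature, then washed, crosslinked in 0.1% formaldehyde, proximity-ligated with BsaI/T4 ligase (1 h, 37 °C), PCR-amplified and sequenced on an Illumina NextSeq500. Binding signal is the read frequency of each hexamer for a given factor divided by its frequency in the tag-only sample.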
Chain of ELF1 (P32519 whole entry): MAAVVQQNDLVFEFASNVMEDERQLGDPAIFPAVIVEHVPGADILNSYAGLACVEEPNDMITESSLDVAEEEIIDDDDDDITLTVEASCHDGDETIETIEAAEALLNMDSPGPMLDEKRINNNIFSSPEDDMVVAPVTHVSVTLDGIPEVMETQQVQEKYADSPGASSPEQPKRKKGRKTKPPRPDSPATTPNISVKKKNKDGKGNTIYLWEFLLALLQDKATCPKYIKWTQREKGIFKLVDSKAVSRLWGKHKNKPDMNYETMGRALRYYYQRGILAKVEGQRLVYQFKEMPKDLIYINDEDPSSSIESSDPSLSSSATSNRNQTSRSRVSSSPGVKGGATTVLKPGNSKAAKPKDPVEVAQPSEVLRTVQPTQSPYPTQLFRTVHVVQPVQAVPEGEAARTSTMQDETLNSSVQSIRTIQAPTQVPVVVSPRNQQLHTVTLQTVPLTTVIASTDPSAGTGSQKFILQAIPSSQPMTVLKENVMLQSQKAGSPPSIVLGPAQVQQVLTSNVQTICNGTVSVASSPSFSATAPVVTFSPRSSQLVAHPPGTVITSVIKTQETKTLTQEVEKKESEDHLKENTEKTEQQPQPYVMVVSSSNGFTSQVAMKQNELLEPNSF
Regarding CTACTA, the binding signal is 1.24 fold enrichment (6-mer frequency, TF over GST control).

In the case of ACTCTG, the binding signal was 1.24 fold enrichment (6-mer frequency, TF over GST control).

Turning to TTCACT, the binding signal is 1.36 fold enrichment (6-mer frequency, TF over GST control).

Consider CCTGAC, for which the binding signal is 1.48 fold enrichment (6-mer frequency, TF over GST control).

Turning to TTCAAA, the binding signal is 1.2 fold enrichment (6-mer frequency, TF over GST control).

In the case of CGCCTT, the binding signal is 1.44 fold enrichment (6-mer frequency, TF over GST control).

Consider CCATTT, for which the binding signal was 1.4 fold enrichment (6-mer frequency, TF over GST control).

Turning to ACCCTA, the binding signal was 1.18 fold enrichment (6-mer frequency, TF over GST control).

With CTTAAT, the binding signal was 1.13 fold enrichment (6-mer frequency, TF over GST control).

As to TACGCG, the binding signal was 1.14 fold enrichment (6-mer frequency, TF over GST control).

Take ACGTTT: the binding signal was 1.27 fold enrichment (6-mer frequency, TF over GST control).

For GGACCT, the binding signal is 1.33 fold enrichment (6-mer frequency, TF over GST control).

With GCTTTG, the binding signal was 1.15 fold enrichment (6-mer frequency, TF over GST control).

In the case of AACTTT, the binding signal is 1.16 fold enrichment (6-mer frequency, TF over GST control).

With ACTACT, the binding signal was 1.28 fold enrichment (6-mer frequency, TF over GST control).

As for GAAATA, the binding signal is 1.61 fold enrichment (6-mer frequency, TF over GST control).

Consider TAACTA, for which the binding signal was 1.42 fold enrichment (6-mer frequency, TF over GST control).

As to TATTAT, the binding signal is 1.25 fold enrichment (6-mer frequency, TF over GST control).

Turning to GAACCT, the binding signal was 1.09 fold enrichment (6-mer frequency, TF over GST control).

For the sequence GCTCAC, the binding signal was 1.51 fold enrichment (6-mer frequency, TF over GST control).

The next assay addresses ELF1 (Homo sapiens, UniProt P32519 1-619). The description is as above. To be noted: protein: recombinant; tags: N-terminal GST; dsDNA, one strand shown. In a few lines: as §1
In the case of TGCTCT, the binding signal was 1.34 fold enrichment (6-mer frequency, TF over GST control).

Turning to AACAAA, the binding signal was 1.14 fold enrichment (6-mer frequency, TF over GST control).

With CTTATT, the binding signal was 1.5 fold enrichment (6-mer frequency, TF over GST control).

Turning to TCGTTT, the binding signal was 1.15 fold enrichment (6-mer frequency, TF over GST control).

With TTTTGG, the binding signal is 1.36 fold enrichment (6-mer frequency, TF over GST control).

On to TAAAGT, for which the binding signal is 1.18 fold enrichment (6-mer frequency, TF over GST control).

As to GCCCTA, the binding signal is 1.19 fold enrichment (6-mer frequency, TF over GST control).

Consider TTAGCA, for which the binding signal was 1.18 fold enrichment (6-mer frequency, TF over GST control).

As to GCCTTC, the binding signal is 1.58 fold enrichment (6-mer frequency, TF over GST control).

Consider ATAGAT, for which the binding signal was 1.23 fold enrichment (6-mer frequency, TF over GST control).

Regarding TTTAGC, the binding signal was 1.19 fold enrichment (6-mer frequency, TF over GST control).

In the case of GCTAAT, the binding signal was 1.16 fold enrichment (6-mer frequency, TF over GST control).

TATATA: the binding signal is 1.32 fold enrichment (6-mer frequency, TF over GST control).

For AATTAG, the binding signal was 1.12 fold enrichment (6-mer frequency, TF over GST control).

Regarding GTAATA, the binding signal is 1.15 fold enrichment (6-mer frequency, TF over GST control).

On to CTCCCC, for which the binding signal was 1.45 fold enrichment (6-mer frequency, TF over GST control).

On to GATTCC, for which the binding signal was 1.18 fold enrichment (6-mer frequency, TF over GST control).

For CCTTCC, the binding signal was 2.39 fold enrichment (6-mer frequency, TF over GST control).

TTCTTC: the binding signal is 1.85 fold enrichment (6-mer frequency, TF over GST control).

As to GAATAA, the binding signal was 1.09 fold enrichment (6-mer frequency, TF over GST control).

As for CTACTA, the binding signal was 1.39 fold enrichment (6-mer frequency, TF over GST control).

On to ACTCTG, for which the binding signal was 1.37 fold enrichment (6-mer frequency, TF over GST control).

TTCACT: the binding signal was 1.43 fold enrichment (6-mer frequency, TF over GST control).

Take CCTGAC: the binding signal is 1.46 fold enrichment (6-mer frequency, TF over GST control).

Turning to TTCAAA, the binding signal was 1.34 fold enrichment (6-mer frequency, TF over GST control).

On to CGCCTT, for which the binding signal was 1.44 fold enrichment (6-mer frequency, TF over GST control).

Regarding CCATTT, the binding signal is 1.27 fold enrichment (6-mer frequency, TF over GST control).

As for ACCCTA, the binding signal is 1.32 fold enrichment (6-mer frequency, TF over GST control).

In the case of CTTAAT, the binding signal is 1.26 fold enrichment (6-mer frequency, TF over GST control).

Regarding TACGCG, the binding signal is 1.12 fold enrichment (6-mer frequency, TF over GST control).

Turning to ACGTTT, the binding signal is 1.17 fold enrichment (6-mer frequency, TF over GST control).

Take GGACCT: the binding signal was 1.35 fold enrichment (6-mer frequency, TF over GST control).

In the case of GCTTTG, the binding signal is 1.14 fold enrichment (6-mer frequency, TF over GST control).

Turning to AACTTT, the binding signal is 1.23 fold enrichment (6-mer frequency, TF over GST control).

ACTACT: the binding signal is 1.32 fold enrichment (6-mer frequency, TF over GST control).

In the case of GAAATA, the binding signal is 1.45 fold enrichment (6-mer frequency, TF over GST control).

As to TAACTA, the binding signal was 1.32 fold enrichment (6-mer frequency, TF over GST control).

As for TATTAT, the binding signal was 1.25 fold enrichment (6-mer frequency, TF over GST control).

For the sequence GAACCT, the binding signal was 1.13 fold enrichment (6-mer frequency, TF over GST control).

In the case of GCTCAC, the binding signal is 1.49 fold enrichment (6-mer frequency, TF over GST control).

A further assay addresses T2, EHF (Homo sapiens, UniProt Q9NZC4 1-300).
T2 sequence: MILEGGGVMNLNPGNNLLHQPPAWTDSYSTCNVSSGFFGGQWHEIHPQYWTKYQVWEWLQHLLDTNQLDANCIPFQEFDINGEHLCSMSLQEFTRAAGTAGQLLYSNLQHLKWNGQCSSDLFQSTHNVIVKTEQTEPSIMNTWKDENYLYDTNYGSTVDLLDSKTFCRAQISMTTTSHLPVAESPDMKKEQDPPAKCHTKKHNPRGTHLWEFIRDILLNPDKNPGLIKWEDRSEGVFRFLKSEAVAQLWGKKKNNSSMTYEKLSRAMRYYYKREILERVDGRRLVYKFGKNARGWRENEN
Described as above. To be noted: protein: recombinant; tags: N-terminal GST; dsDNA, one strand shown. Summed up:
as §1
On to TGCTCT, for which the binding signal was 1.19 fold enrichment (6-mer frequency, TF over GST control).

For the sequence AACAAA, the binding signal was 1.17 fold enrichment (6-mer frequency, TF over GST control).

Turning to CTTATT, the binding signal is 1.48 fold enrichment (6-mer frequency, TF over GST control).

As for TCGTTT, the binding signal is 1.22 fold enrichment (6-mer frequency, TF over GST control).

For TTTTGG, the binding signal is 1.37 fold enrichment (6-mer frequency, TF over GST control).

On to TAAAGT, for which the binding signal is 1.18 fold enrichment (6-mer frequency, TF over GST control).

GCCCTA: the binding signal was 1.12 fold enrichment (6-mer frequency, TF over GST control).

As to TTAGCA, the binding signal was 1.21 fold enrichment (6-mer frequency, TF over GST control).

In the case of GCCTTC, the binding signal is 1.43 fold enrichment (6-mer frequency, TF over GST control).

With ATAGAT, the binding signal was 1.17 fold enrichment (6-mer frequency, TF over GST control).

As to TTTAGC, the binding signal is 1.12 fold enrichment (6-mer frequency, TF over GST control).

Regarding GCTAAT, the binding signal is 1.17 fold enrichment (6-mer frequency, TF over GST control).

On to TATATA, for which the binding signal is 1.32 fold enrichment (6-mer frequency, TF over GST control).

With AATTAG, the binding signal was 1.06 fold enrichment (6-mer frequency, TF over GST control).

For the sequence GTAATA, the binding signal was 1.2 fold enrichment (6-mer frequency, TF over GST control).

CTCCCC: the binding signal is 1.56 fold enrichment (6-mer frequency, TF over GST control).

In the case of GATTCC, the binding signal was 1.15 fold enrichment (6-mer frequency, TF over GST control).

For CCTTCC, the binding signal was 2.75 fold enrichment (6-mer frequency, TF over GST control).

As for TTCTTC, the binding signal is 1.75 fold enrichment (6-mer frequency, TF over GST control).

In the case of GAATAA, the binding signal was 1.09 fold enrichment (6-mer frequency, TF over GST control).

CTACTA: the binding signal is 1.33 fold enrichment (6-mer frequency, TF over GST control).

In the case of ACTCTG, the binding signal was 1.33 fold enrichment (6-mer frequency, TF over GST control).

Turning to TTCACT, the binding signal was 1.32 fold enrichment (6-mer frequency, TF over GST control).

Consider CCTGAC, for which the binding signal was 1.58 fold enrichment (6-mer frequency, TF over GST control).

As to TTCAAA, the binding signal is 1.24 fold enrichment (6-mer frequency, TF over GST control).

As to CGCCTT, the binding signal was 1.34 fold enrichment (6-mer frequency, TF over GST control).

For CCATTT, the binding signal was 1.31 fold enrichment (6-mer frequency, TF over GST control).

ACCCTA: the binding signal was 1.09 fold enrichment (6-mer frequency, TF over GST control).

For CTTAAT, the binding signal was 1.24 fold enrichment (6-mer frequency, TF over GST control).

As to TACGCG, the binding signal is 1.06 fold enrichment (6-mer frequency, TF over GST control).

In the case of ACGTTT, the binding signal is 1.16 fold enrichment (6-mer frequency, TF over GST control).

Consider GGACCT, for which the binding signal was 1.35 fold enrichment (6-mer frequency, TF over GST control).

Take GCTTTG: the binding signal is 1.15 fold enrichment (6-mer frequency, TF over GST control).

With AACTTT, the binding signal was 1.18 fold enrichment (6-mer frequency, TF over GST control).

Consider ACTACT, for which the binding signal was 1.34 fold enrichment (6-mer frequency, TF over GST control).

In the case of GAAATA, the binding signal is 1.64 fold enrichment (6-mer frequency, TF over GST control).

Take TAACTA: the binding signal was 1.27 fold enrichment (6-mer frequency, TF over GST control).

As to TATTAT, the binding signal was 1.25 fold enrichment (6-mer frequency, TF over GST control).

For the sequence GAACCT, the binding signal is 1.15 fold enrichment (6-mer frequency, TF over GST control).

As to GCTCAC, the binding signal is 1.51 fold enrichment (6-mer frequency, TF over GST control).

For the origin of these results see article PMC7862700, “An all-to-all approach to the identification of sequence-specific readers for epigenetic DNA modifications on cytosine”.
